Test results from PubChem BioAssay (Tox21).
“And” between values parts separate entries of the source, which are not always exact repeats. Equal entries are not always repeated. Records with an inconclusive call do not appear. A call without a number means that no potency is given here. The source made the active and inactive calls. Unless noted, the call rests on the fitted dose curve.

Columns and labels:
[1] = Nuclear factor erythroid 2-related factor 2/antioxidant responsive element (Nrf2/ARE) small molecule agonists: qHTS cell viability counter screen in human keratinocytes (AID 1919968; active means well fitted curve in the direction sought with a large enough effect in the repeat runs; an effect the other way counts as inactive or inconclusive; further: nearly all actives have a fitted effect of over 55% in size)
How it was run: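 Parallel cytotoxicity read: KeratinoSens HaCaT cells, compound treatment 23 h, viability by CellTiter-Fluor fluorescence 1 h post-reagent.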

[2] = biological target: KiSS-1 receptor (Homo sapiens) (UniProt Q969F8); assay: Human kisspeptin (KISS1R) small molecule agonists, calcium flux assay in KISS1R-HEK293 cells (AID 1920064; active means well fitted curve in the direction sought with a large enough effect in the repeat runs; an effect the other way counts as inactive or inconclusive)
Sequence of KiSS-1 receptor (Homo sapiens) (Q969F8 whole entry, looked up): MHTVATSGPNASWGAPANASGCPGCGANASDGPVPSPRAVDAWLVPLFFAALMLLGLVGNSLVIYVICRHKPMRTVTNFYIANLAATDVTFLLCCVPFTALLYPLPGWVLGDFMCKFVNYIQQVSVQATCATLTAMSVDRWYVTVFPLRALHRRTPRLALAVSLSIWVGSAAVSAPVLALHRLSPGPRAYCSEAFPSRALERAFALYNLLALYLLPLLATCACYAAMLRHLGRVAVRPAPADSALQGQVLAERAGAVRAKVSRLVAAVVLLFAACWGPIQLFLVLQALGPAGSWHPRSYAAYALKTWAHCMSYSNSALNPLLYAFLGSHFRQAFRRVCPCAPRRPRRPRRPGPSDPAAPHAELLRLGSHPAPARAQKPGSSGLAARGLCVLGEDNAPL
How it was run: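 Triplicate 15-concentration series were applied to dye-loaded human KISS1R HEK293 cells, and agonist-evoked calcium fluorescence was captured for 3 min.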

[3] = G protein-coupled receptor (GPCR) small molecule agonists, calcium flux assay: HEK293 wild type cell line counter screen (AID 1920065)
How it was run: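 Non-specific calcium responders were flagged by adding DMSO-dissolved compounds to dye-loaded cells and reading 480/540 nm fluorescence each second for 3 min; ATP served as positive control.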

[4] = p53 small molecule agonists, cell-based qHTS assay with human liver microsomes: qHTS cell viability counter screen (AID 1963579); further: nearly all actives have a fitted effect of over 45% in size
How it was run: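 Cells carrying the p53 response-element beta-lactamase reporter are treated for 16 h at 37 C with test compounds in the presence of human liver microsomes and NADPH (both 0.5 mg/mL final); ATP-based CellTiter-Glo luminescence then reports viability.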

[5] = p53 small molecule agonists, cell-based qHTS assay with rat liver microsomes: qHTS cell viability counter screen (AID 1963580); further: nearly all actives have a fitted effect of over 45% in size
How it was run: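 Counter screen for cytotoxicity under metabolic activation: rat liver microsomes and NADPH, 0.5 mg/mL final each, added with compounds to p53RE-bla HCT-116 cells; 16 h at 37 C, then ATP luminescence read.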

[6] = p53 small molecule agonists, cell-based qHTS assay: qHTS cell viability counter screen (AID 1963581); further: nearly all actives have a fitted effect of over 45% in size
How it was run: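 Multiplexed with the reporter read, a CellTiter-Glo step (30 min, room temperature) gauges ATP-based viability of HCT-116 p53RE-bla cells after 16 h compound incubation at 37 C.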

[7] = biological target: 5-hydroxytryptamine receptor 2A (Homo sapiens) (UniProt P28223); assay: 5-hydroxytryptamine receptor 2A (HTR2A) small molecule antagonists, cell-based qHTS assay (AID 1963586); further: nearly all actives have a fitted effect of over 45% in size
Sequence of 5-hydroxytryptamine receptor 2A (Homo sapiens) (P28223 whole entry, looked up): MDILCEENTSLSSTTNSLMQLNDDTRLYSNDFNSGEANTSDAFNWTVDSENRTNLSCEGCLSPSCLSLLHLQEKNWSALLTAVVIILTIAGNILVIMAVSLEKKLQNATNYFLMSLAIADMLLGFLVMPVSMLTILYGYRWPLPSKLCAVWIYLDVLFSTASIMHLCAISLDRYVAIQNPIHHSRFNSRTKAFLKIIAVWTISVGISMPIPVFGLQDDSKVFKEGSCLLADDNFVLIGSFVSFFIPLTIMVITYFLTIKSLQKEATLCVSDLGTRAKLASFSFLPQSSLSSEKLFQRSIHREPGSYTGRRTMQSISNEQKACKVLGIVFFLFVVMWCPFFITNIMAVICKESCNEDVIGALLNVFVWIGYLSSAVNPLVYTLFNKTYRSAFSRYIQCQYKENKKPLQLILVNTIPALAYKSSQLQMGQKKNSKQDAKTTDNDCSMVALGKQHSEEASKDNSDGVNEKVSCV
How it was run: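 CHO cells stably expressing human HTR2A were plated for 18 h at 37 C, then loaded with calcium dye for 1 h. Compounds were preincubated 5 min at room temperature before DOI (4 nM solution) was added. Kinetic fluorescence was read for 3 min.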

[8] = biological target: 5-hydroxytryptamine receptor 2A (Homo sapiens) (UniProt P28223); assay: 5-hydroxytryptamine receptor 2A (HTR2A) small molecule agonists, cell-based qHTS assay (AID 1963587); further: nearly all actives have a fitted effect of over 30% in size
How it was run: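 HTR2A-CHO cells, plated 18 h at 37 C/5% CO2, dye-loaded 1 h at 37 C; compounds in DMSO added by pin tool (agonist mode). Intracellular calcium flux read as kinetic fluorescence on FDSS over 2 min at 1 s intervals.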

[9] = biological target: Muscarinic acetylcholine receptor M1 (Homo sapiens) (UniProt P11229); assay: Cholinergic receptor muscarinic 1 (CHRM1) small molecule antagonists, cell-based qHTS assay (AID 1963588); further: nearly all actives have a fitted effect of over 40% in size
Sequence of Muscarinic acetylcholine receptor M1 (Homo sapiens) (P11229 whole entry, looked up): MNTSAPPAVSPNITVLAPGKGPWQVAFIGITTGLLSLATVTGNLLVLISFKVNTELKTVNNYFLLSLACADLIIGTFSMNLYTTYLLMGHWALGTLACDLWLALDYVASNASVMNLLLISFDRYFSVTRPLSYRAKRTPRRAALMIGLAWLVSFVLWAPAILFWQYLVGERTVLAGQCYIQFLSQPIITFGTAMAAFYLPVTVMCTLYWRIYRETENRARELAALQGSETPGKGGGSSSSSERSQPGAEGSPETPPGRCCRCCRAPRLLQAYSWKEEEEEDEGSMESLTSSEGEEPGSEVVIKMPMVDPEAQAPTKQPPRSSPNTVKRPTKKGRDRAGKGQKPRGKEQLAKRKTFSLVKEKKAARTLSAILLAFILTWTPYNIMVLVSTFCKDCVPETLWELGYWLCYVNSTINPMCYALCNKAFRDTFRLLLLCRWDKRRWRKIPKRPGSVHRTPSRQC
How it was run: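 Compounds were tested at 15 concentrations in three independent runs. Dye-loaded CHRM1-CHO cells were exposed 5 min at room temperature before stimulation by acetylcholine added at 50nM. Intracellular calcium was read kinetically on FDSS for 3 min.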

[10] = biological target: Muscarinic acetylcholine receptor M1 (Homo sapiens) (UniProt P11229); assay: Cholinergic receptor muscarinic 1 (CHRM1) small molecule agonists, cell-based qHTS assay (AID 1963589); further: nearly all actives have a fitted effect of over 35% in size
How it was run: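 qHTS, 15-point titration, 3 independent runs: compounds pin-transferred onto dye-loaded CHRM1-CHO cells (human M1), calcium fluorescence followed every second to detect agonism.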

[11] = cAMP Responsive Elements (CRE) small molecule agonists, cell-based qHTS assay (AID 1963590); further: potency means the concentration at half of the fitted maximal effect
How it was run: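 Quantitative HTS for CRE agonists: HEK 293T CRE-bla cells, overnight plating, 3 h compound incubation at 37 C/5% CO2, then 2 h room-temperature LiveBLAzer B/G FRET substrate loading.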

[12] = biological target: Beta-2 adrenergic receptor (Homo sapiens) (UniProt P07550); assay: Adrenergic beta2 receptor (ADRB2) small molecule antagonists, cell-based qHTS assay (AID 1963592); further: series mostly up to about 92 µM; nearly all actives have a fitted effect of over 50% in size
Sequence of Beta-2 adrenergic receptor (Homo sapiens) (P07550 whole entry, looked up): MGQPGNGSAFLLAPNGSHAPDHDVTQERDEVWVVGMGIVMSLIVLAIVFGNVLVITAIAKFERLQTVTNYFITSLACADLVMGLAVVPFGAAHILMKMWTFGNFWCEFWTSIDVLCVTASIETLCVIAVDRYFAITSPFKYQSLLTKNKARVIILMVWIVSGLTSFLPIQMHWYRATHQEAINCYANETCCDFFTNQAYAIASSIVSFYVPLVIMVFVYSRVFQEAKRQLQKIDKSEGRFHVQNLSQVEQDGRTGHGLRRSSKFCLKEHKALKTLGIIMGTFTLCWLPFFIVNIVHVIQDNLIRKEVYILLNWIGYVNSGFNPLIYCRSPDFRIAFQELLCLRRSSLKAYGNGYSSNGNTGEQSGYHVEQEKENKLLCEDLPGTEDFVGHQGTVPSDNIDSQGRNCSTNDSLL
How it was run: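 Assay format: CHO-ADRB2 cells, 18-20hr seeding at 37C/5% CO2, then compound plus 1nM isoproterenol agonist mix for 0.5hr RT. Homogeneous time-resolved fluorescence cAMP detection after 1hr, expressed as 665/615 nm ratio.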

[13] = biological target: Beta-2 adrenergic receptor (Homo sapiens) (UniProt P07550); assay: Adrenergic beta2 receptor (ADRB2) small molecule agonists, cell-based qHTS assay (AID 1963593); further: potency means the concentration at half of the fitted maximal effect;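 on activation: CHO cells stably overexpressing human ADRB2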
How it was run: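 CHO cells stably over-expressing ADRB2 were plated overnight at 37C, then dosed with compounds plus a stimulation mix containing 100uM IBMX and 25uM Ro-20-1724 for 0.5hr at room temperature. cAMP was measured by HTRF competition, 1hr.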

[14] = biological target: D(2) dopamine receptor (Homo sapiens) (UniProt P14416); assay: Dopamine D2 receptor (DRD2) small molecule agonists, cell-based qHTS assay (AID 1963594); further: nearly all actives have a fitted effect of over 35% in size
Sequence of D(2) dopamine receptor (Homo sapiens) (P14416 whole entry, looked up): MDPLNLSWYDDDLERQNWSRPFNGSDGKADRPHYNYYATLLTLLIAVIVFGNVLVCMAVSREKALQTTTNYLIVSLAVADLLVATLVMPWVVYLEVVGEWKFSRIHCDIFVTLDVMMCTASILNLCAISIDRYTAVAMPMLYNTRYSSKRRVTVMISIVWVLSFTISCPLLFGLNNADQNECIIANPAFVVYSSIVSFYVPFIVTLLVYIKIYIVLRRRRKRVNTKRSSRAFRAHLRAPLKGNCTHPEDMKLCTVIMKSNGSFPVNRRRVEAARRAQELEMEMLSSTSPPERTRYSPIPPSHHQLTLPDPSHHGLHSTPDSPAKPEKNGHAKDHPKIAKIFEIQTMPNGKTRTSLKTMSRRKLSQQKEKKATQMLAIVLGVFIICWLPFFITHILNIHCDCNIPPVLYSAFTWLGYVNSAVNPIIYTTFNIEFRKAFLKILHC
How it was run: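 HEK293 cells stably expressing DRD2 were cultured 24 h at 37 C, then given Ro20-1724 (0.1 mM final) and compounds for 10 min at room temperature. NKH477 (200nM) was then added for 30 min. cAMP was read by HTRF.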

[15] = biological target: D(2) dopamine receptor (Homo sapiens) (UniProt P14416); assay: Dopamine D2 receptor (DRD2) small molecule antagonists, cell-based qHTS assay (AID 1963595; active means well fitted inhibition curve with a large enough effect in the signal ratio in the repeat runs, with a control signal flat; the % refers to the signal ratio; further: potency means the concentration at half of the fitted maximal effect)
How it was run: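 Cells were plated and grown for 24 h at 37 °C. Ro20-1724 (0.1 mM final) went in first, then compound for 10 min. NKH477 (200 nM) with quinpirole (12 nM) followed for 30 min at RT, then HTRF detection reagents for 1 h.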

[16] = biological target: Gonadotropin-releasing hormone receptor (Homo sapiens) (UniProt P30968); assay: Human gonadotropin-releasing hormone receptor (GnRHR) small molecule agonists, calcium flux assay in GnRHR-HEK293 cells (AID 1920063); further: nearly all actives have a fitted effect of over 35% in size
Sequence of Gonadotropin-releasing hormone receptor (Homo sapiens) (P30968 whole entry, looked up): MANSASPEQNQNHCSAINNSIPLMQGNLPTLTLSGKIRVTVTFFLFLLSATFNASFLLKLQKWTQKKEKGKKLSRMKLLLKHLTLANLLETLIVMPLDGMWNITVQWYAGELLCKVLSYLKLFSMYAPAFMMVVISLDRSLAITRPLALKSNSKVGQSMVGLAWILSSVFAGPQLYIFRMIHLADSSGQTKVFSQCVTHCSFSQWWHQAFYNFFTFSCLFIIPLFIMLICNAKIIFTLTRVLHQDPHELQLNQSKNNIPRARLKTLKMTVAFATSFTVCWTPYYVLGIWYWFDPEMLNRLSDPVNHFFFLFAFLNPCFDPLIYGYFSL
How it was run: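 Calcium flux, agonist mode, human GnRHR stably integrated in HEK293; dye 1 h at 37 C before compound; Ex/Em=480/540 kinetic read, 3 min; 15 concentrations, triplicate.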

[17] = p53 small molecule agonists, cell-based qHTS assay with human liver microsomes (AID 1963577)
How it was run: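 Compounds act here after metabolic activation: human liver microsomes and NADPH, both at 0.5 mg/mL final, were co-added to p53RE-bla cells. Incubation ran 16 h at 37 C, followed by LiveBLAzer detection.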

[18] = p53 small molecule agonists, cell-based qHTS assay with rat liver microsomes (AID 1963578)
How it was run: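 Read-out is beta-lactamase reporter fluorescence (LiveBLAzer, 2 h, room temperature, dark) in p53RE-bla cells treated 16 h at 37 C with compound, rat liver microsomes and NADPH, both 0.5 mg/mL final.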

[19] = p53 small molecule agonists, cell-based qHTS assay (AID 1963582; active means well fitted activation curve with a large enough effect in the signal ratio in the repeat runs, not every such curve was filed as active; the % refers to the signal ratio)
How it was run: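 Beta-lactamase reporter cells (p53RE-bla) treated with compounds for 16 h at 37 C; FRET substrate, 2 h, room temperature; fluorescence intensity.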

[20] = cAMP Responsive Elements (CRE) small molecule antagonists, cell-based qHTS assay (AID 1963591; active means well fitted inhibition curve with a large enough effect in the signal ratio in the repeat runs, not every such curve was filed as active; the % refers to the signal ratio)
How it was run: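 Fluorescence intensity from cleaved LiveBLAzer B/G substrate (2 h, room temperature) quantified CRE-bla activity in HEK 293T cells exposed 3 h to compound with 0.25 uM final NKH477.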

| Compound | Potency [1] | Potency [2] | Potency [3] | Potency [4] | Potency [5] | Potency [6] | Potency [7] | Potency [8] | Potency [9] | Potency [10] | Potency [11] | Potency [12] | Potency [13] | Potency [14] | Potency [15] | Potency [16] | Potency [17] | Potency [18] | Potency [19] | Potency [20] |
| --- | --- | --- | --- | --- | --- | --- | --- | --- | --- | --- | --- | --- | --- | --- | --- | --- | --- | --- | --- | --- |
| CC1=CC[C@H]2C[C@@H]1C2(C)C | inactive | inactive | inactive | inactive | inactive | inactive | inactive | inactive | inactive | inactive | inactive | inactive | inactive | inactive | inactive | – | – | – | – | – |
| O=C(O)CCCCC(=O)O | inactive | inactive | inactive | inactive | inactive | inactive | inactive | inactive | inactive | inactive | inactive | inactive | inactive | – | inactive | inactive | inactive | inactive | inactive | inactive |
| CCOc1ccc(NC(=O)CC(C)O)cc1 (stereo unspecified) | inactive | inactive | inactive | inactive | inactive | – | inactive | inactive | inactive | inactive | inactive | inactive | inactive | inactive | inactive | – | inactive | – | inactive | inactive |
| C=C[C@@]1(C)CC(=O)[C@]2(O)[C@@]3(C)[C@@H](O)CCC(C)(C)[C@@H]3[C@H](O)[C@H](OC(C)=O)[C@@]2(C)O1 | inactive | inactive | inactive | inactive | – | inactive | inactive | inactive | inactive | inactive | 243 nM (active) and 298 nM (active) | – | 119 nM (active) | inactive | 30.6 nM (active) and 944 nM (active) | – | inactive | inactive | inactive | – |
| Cc1cccc2ccccc12 | inactive | inactive | inactive | inactive | inactive | inactive | inactive | inactive | inactive | inactive | inactive | inactive | inactive | inactive | inactive | – | inactive | inactive | – | inactive |
| Cc1ccc(N)c([N+](=O)[O-])c1 | inactive | – | inactive | inactive | inactive | inactive | inactive | inactive | inactive | inactive | inactive | inactive | inactive | inactive | inactive | – | – | – | – | inactive |
| CC(=O)OCC(COC(C)=O)OC(C)=O | inactive | inactive | inactive | inactive | inactive | inactive | – | – | – | – | inactive | inactive | inactive | – | inactive | – | – | – | – | inactive |
| C=C(C)C(=O)OCC(C)O (stereo unspecified) | inactive | inactive | inactive | inactive | inactive | inactive | inactive | inactive | – | – | inactive | inactive | inactive | inactive | inactive | – | – | – | – | inactive |
| COc1ccc(C(=O)c2ccccc2)c(O)c1 | inactive | inactive | inactive | – | inactive | inactive | inactive | inactive | – | inactive | – | inactive | inactive | inactive | inactive | – | inactive | inactive | inactive | inactive |
